Results reported in PubChem BioAssay (NCATS).
A number with no mark means an inactive call. Unless noted, calls come from the whole dose curve; as a rule, active = well fitted curve in the direction sought with a large enough effect; inconclusive = small, poorly fitted or top-dose-only effect, or another doubt; inactive = no such curve, though single readings can be large; an effect the other way counts as inactive or inconclusive. Results filed as inconclusive are left out.

System: not listed separately
Assay: qHTS for Activators of Parkin Expression: LOPAC Validation Assay (FLuc Reporter) (AID 720573;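 note: 0% = DMSO and 100% = positive control compounds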)
Conditions: Cell line, PRKN promoter firefly luciferase reporter, vehicle wells = 0, positive control = 100%; series mostly up to 46.1 µM; activation: at the top concentration
How it was run: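 Neuronal cell line stably carrying FLuc/NLuc coincidence reporter under Parkin promoter; cells plated 24 h, then compounds added in 7-point dose response for 24 h at 37 C. FLuc luminescence read; normalized to DMSO and positive control (100%).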

Structure (SMILES) | activation [%]
C[C@]12CC[C@@H]3c4ccc(O)cc4C[C@@H](CCCCCCCCCS(=O)CCCC(F)(F)C(F)(F)F)[C@H]3[C@@H]1CC[C@@H]2O (stereo partly drawn) | -16
COc1ccc2c(c1OC)C(=O)O[C@@H]2[C@H]1c2c(cc3c(c2OC)OCO3)CCN1C | -3.99
Cc1ccc(=O)n(-c2ccccc2)c1 | 3.55
CCOC(=O)C1=C(C)NC(C)=C(C(=O)OC)C1c1cccc(Cl)c1Cl (stereo not drawn) | 2.76
Brc1c(NC2=NCCN2)ccc2nccnc12 | -1.08

System: not listed separately
Assay: qHTS assay for small molecule agonists of the antioxidant response element (ARE) signaling pathway measured by Nrf2-dependant transcriptional activity (AID 720636; active = well fitted curve in the direction sought with a large enough effect in the repeat runs; an effect the other way counts as inactive or inconclusive;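 note: HepG2 cells with an ARE-driven luciferase reporter; % of control where 0% means no effect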)
Conditions: ARE-luc HepG2, Nrf2 luciferase reporter, 16 h; series mostly up to 92.4 µM; activation: at the top concentration
How it was run: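 ONE-Glo luminescence, read 30 min after reagent addition at room temperature, reflected ARE reporter activity in HepG2 cells that had been incubated with compound for 16 hr at 37 C in 1% dialyzed FBS.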

Structure (SMILES) | activation [%]
CC(=O)[C@@]1(O)CC[C@H]2[C@@H]3CCC4=CC(=O)CC[C@]4(C)[C@H]3CC[C@@]21C | -0.653
CN=C(NC#N)NCCSCc1nc[nH]c1C | -1.27
O=c1[nH]c(=O)n([C@H]2C[C@H](O)[C@@H](CO)O2)cc1Br | -0.547

System: not listed separately
Assay: qHTS assay for small molecule agonists of the antioxidant response element (ARE) signaling pathway measured by Nrf2-dependant transcriptional activity - cell viability counter screen (AID 720653; active = well fitted curve in the direction sought with a large enough effect in the repeat runs; an effect the other way counts as inactive or inconclusive; note: % is set by controls: 0 for no effect and ±100 for the full control effect)
Conditions: ARE-bla HepG2 viability, CellTiter-Glo ATP luminescence, 16 h; max response: hits give low values
How it was run: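 ARE-bla HepG2 cells (2,000/well) rested 5 hrs at 37C/5% CO2, then exposed to compounds in DMSO for 16 hrs. Viability was read in the same wells as intracellular ATP by luminescence, 30 min at room temperature after reagent addition.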

Structure (SMILES) | max response [%]
CC(=O)[C@@]1(O)CC[C@H]2[C@@H]3CCC4=CC(=O)CC[C@]4(C)[C@H]3CC[C@@]21C | -7.45
Cc1ccc(S(=O)(=O)NC(=O)NN2CCCCCC2)cc1 | 1.34
CN=C(NC#N)NCCSCc1nc[nH]c1C | 0.359
O=c1[nH]c(=O)n([C@H]2C[C@H](O)[C@@H](CO)O2)cc1Br | -13.7

Biological target: T1, Hexokinase-4 (Homo sapiens) + Glucokinase regulatory protein (Homo sapiens) (UniProt P35557+Q14397)
T1 sequence (P35557 whole entry, looked up): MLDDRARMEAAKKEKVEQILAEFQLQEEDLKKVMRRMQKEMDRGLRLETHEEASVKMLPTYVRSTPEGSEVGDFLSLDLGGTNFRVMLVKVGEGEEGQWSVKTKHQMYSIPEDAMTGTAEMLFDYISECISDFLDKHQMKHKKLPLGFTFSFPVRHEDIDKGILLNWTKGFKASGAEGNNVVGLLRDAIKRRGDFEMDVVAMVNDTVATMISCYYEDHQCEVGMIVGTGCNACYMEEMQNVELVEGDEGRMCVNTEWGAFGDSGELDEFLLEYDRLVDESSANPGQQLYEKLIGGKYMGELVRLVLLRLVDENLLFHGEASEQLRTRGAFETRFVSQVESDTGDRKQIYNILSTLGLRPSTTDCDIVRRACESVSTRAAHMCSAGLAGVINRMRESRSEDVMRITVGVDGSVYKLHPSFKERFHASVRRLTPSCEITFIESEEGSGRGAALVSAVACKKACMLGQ
T1 sequence (Q14397 whole entry, looked up): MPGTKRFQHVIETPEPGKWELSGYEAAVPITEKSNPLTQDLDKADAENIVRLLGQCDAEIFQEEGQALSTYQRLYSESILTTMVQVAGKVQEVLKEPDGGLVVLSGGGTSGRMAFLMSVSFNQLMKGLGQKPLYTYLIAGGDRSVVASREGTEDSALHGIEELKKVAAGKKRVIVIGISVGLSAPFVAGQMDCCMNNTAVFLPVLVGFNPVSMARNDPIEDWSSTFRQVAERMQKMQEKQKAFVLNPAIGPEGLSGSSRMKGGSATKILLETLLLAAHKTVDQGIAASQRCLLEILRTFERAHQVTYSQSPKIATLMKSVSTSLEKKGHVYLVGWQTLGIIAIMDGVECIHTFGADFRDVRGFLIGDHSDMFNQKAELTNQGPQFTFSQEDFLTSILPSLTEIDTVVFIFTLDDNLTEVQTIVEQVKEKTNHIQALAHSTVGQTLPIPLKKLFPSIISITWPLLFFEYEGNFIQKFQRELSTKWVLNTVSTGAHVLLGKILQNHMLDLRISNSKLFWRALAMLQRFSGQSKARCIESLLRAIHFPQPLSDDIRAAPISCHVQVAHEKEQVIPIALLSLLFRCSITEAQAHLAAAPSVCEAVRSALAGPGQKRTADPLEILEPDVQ
Assay: qHTS assay for inhibitors of recombinant human GCK-GKRP interaction: Diaphorase-coupled assay (AID 743205)
Conditions: G6PDH/diaphorase resorufin fluorescence; series mostly up to 57.5 µM; activity change, positive = activation: at the top concentration
How it was run: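 GST-GCK (10 nM) with FLAG-GKRP (10 nM), 5 mM glucose and 0.4 mM ATP in pH 7.6 Hepes; compounds preincubated 20 min with substrate. G6PDH/diaphorase coupling converts resazurin to resorufin, read kinetically (ex 525/em 590 nm) for 30 min.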

Structure (SMILES) | activity change, positive = activation [%]
CN(C)C(=O)Oc1ccc[n+](C)c1 | 0.229
COCCc1ccc(OCC(O)CNC(C)C)cc1 (stereo not drawn) | 3.72
NC(N)=NC(=O)Cc1c(Cl)cccc1Cl | -2.43
Cc1cccc(C)c1NC(=O)C(C)N (stereo not drawn) | 0.932
CC(=O)[C@@]1(O)CC[C@H]2[C@@H]3CCC4=CC(=O)CC[C@]4(C)[C@H]3CC[C@@]21C | -4.56
CNCCC(Oc1ccccc1OC)c1ccccc1 (stereo not drawn) | -0.494
OCCN1CCN(CCCN2c3ccccc3C=Cc3ccccc32)CC1 | -6.17
CC[N+](C)(C)c1cccc(O)c1 | -6.33
O=C(CCCN1CCC(O)(c2cccc(C(F)(F)F)c2)CC1)c1ccc(F)cc1 | -2.59
COC(=O)C1=C(C)NC(C)=C(C(=O)OC(C)(C)CN(C)CCC(c2ccccc2)c2ccccc2)C1c1cccc([N+](=O)[O-])c1 (stereo not drawn) | -15
Cc1ccc(S(=O)(=O)NC(=O)NN2CCCCCC2)cc1 | 1.04
c1cc(CN2CCCCC2)cc(OCCCNc2nc3ccccc3s2)c1 | -3.97
O=C(CCNNC(=O)c1ccncc1)NCc1ccccc1 | -3.16
CN(C)CC/C=C1\c2ccccc2COc2ccccc21 | -4.44
O=C1CC2(CCCC2)CC(=O)N1CCCCN1CCN(c2ncccn2)CC1 | -3
Fc1ccc(C(c2ccc(F)cc2)N2CCN(C/C=C/c3ccccc3)CC2)cc1 | -9.08
CN=C(NC#N)NCCSCc1nc[nH]c1C | -0.136
CC1=NS(=O)(=O)c2cc(Cl)ccc2N1 | -4.81
CC(C)NCC(O)c1cc(O)cc(O)c1 (stereo not drawn) | -12.5
C[C@]12CC[C@@H]3c4ccc(O)cc4C[C@@H](CCCCCCCCCS(=O)CCCC(F)(F)C(F)(F)F)[C@H]3[C@@H]1CC[C@@H]2O (stereo partly drawn) | -3.58
Cc1ccc(=O)n(-c2ccccc2)c1 | 1.69
Brc1c(NC2=NCCN2)ccc2nccnc12 | -29.4

Biological target: T1, Hexokinase-4 (Homo sapiens) + Glucokinase regulatory protein (Homo sapiens)
Assay: qHTS assay for inhibitors of recombinant human GCK-GKRP interaction: ADP-Glo assay (AID 743206);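 note: plate controls were DMSO plus enzyme for no effect and no enzyme for full effect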
Conditions: ADP-Glo luminescence, 60 min, 0% = vehicle-only wells with enzyme present; series mostly up to 76.9 µM; activity, positive = activation: at the top concentration
How it was run: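 GST-GCK and FLAG-GKRP (15 nM each in the dispensed mix, with 2 uM S6P) react with 0.4 mM ATP and 5 mM glucose (final) in Hepes pH 7.6 for 60 min at room temperature. ADP is measured by ADP-Glo luminescence.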

Structure (SMILES) | activity, positive = activation [%]
CN(C)C(=O)Oc1ccc[n+](C)c1 | -0.39
COCCc1ccc(OCC(O)CNC(C)C)cc1 (stereo not drawn) | -0.885
NC(N)=NC(=O)Cc1c(Cl)cccc1Cl | -0.0823
N[C@@H](COP(=O)(O)O)C(=O)O | 4.3
Cc1cccc(C)c1NC(=O)C(C)N (stereo not drawn) | 3.75
CC(=O)[C@@]1(O)CC[C@H]2[C@@H]3CCC4=CC(=O)CC[C@]4(C)[C@H]3CC[C@@]21C | 1.15
O=C(O)CP(=O)(O)O | 3.34
CNCCC(Oc1ccccc1OC)c1ccccc1 (stereo not drawn) | 5.1
OCCN1CCN(CCCN2c3ccccc3C=Cc3ccccc32)CC1 | 0.849
CC[N+](C)(C)c1cccc(O)c1 | 2.59
Cc1ccc(Cl)c(Nc2ccccc2C(=O)O)c1Cl | 5.19
CCN1CCc2nc(N)oc2CC1 | 3.87
CCCN(CCC)C(=O)C(CCC(=O)O)NC(=O)c1ccccc1 (stereo not drawn) | 3.92
O=C(CCCN1CCC(O)(c2cccc(C(F)(F)F)c2)CC1)c1ccc(F)cc1 | 2.76
COC(=O)C1=C(C)NC(C)=C(C(=O)OC(C)(C)CN(C)CCC(c2ccccc2)c2ccccc2)C1c1cccc([N+](=O)[O-])c1 (stereo not drawn) | 0.164
Cc1ccc(S(=O)(=O)NC(=O)NN2CCCCCC2)cc1 | -1.83
c1cc(CN2CCCCC2)cc(OCCCNc2nc3ccccc3s2)c1 | 1.94

Structure (SMILES) | activity, positive = activation [%]
O=C(CCNNC(=O)c1ccncc1)NCc1ccccc1 | 0.935
CN1CCN(CC(=O)N2c3ccccc3C(=O)Nc3cccnc32)CC1 | 2.78
CN(C)CC/C=C1\c2ccccc2COc2ccccc21 | 1.44
O=C1CC2(CCCC2)CC(=O)N1CCCCN1CCN(c2ncccn2)CC1 | -0.223
Fc1ccc(C(c2ccc(F)cc2)N2CCN(C/C=C/c3ccccc3)CC2)cc1 | 2.01
CCN(Cc1ccncc1)C(=O)C(CO)c1ccccc1 (stereo not drawn) | 5.45
CN=C(NC#N)NCCSCc1nc[nH]c1C | 1.77
O=c1[nH]c(=O)n([C@H]2C[C@H](O)[C@@H](CO)O2)cc1Br | 0.751
CC(C)NNC(=O)c1ccncc1 | 1.54
CCN(CC)CCOCCOC(=O)C1(c2ccccc2)CCCC1 | 0.96
CC1=NS(=O)(=O)c2cc(Cl)ccc2N1 | -0.904
CC(C)NCC(O)c1cc(O)cc(O)c1 (stereo not drawn) | 5.08
C[C@]12CC[C@@H]3c4ccc(O)cc4C[C@@H](CCCCCCCCCS(=O)CCCC(F)(F)C(F)(F)F)[C@H]3[C@@H]1CC[C@@H]2O (stereo partly drawn) | 3.78
COc1ccc2c(c1OC)C(=O)O[C@@H]2[C@H]1c2c(cc3c(c2OC)OCO3)CCN1C | 0.929
Cc1ccc(=O)n(-c2ccccc2)c1 | 2.31
CCOC(=O)C1=C(C)NC(C)=C(C(=O)OC)C1c1cccc(Cl)c1Cl (stereo not drawn) | 1.48
Brc1c(NC2=NCCN2)ccc2nccnc12 | 6.12
